We go through 7 sequences from the supplement of paper PMC6555819.

Common to all, as to assay: PBM binding z-score (relative to random genomic background probes); higher = stronger binding; sequences stand for … in GC…GCGATTGACAGCGTAGAATGAAGG
Assay [1] relates to FXR:RXRa (NR concentration 270 nM, RXRa partner concentration 90 nM). Put shortly: (§1)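 Each nuclear receptor dimer, without ligand, was incubated for 1 h on custom Agilent 4×180K protein-binding microarrays. Binding was detected with antibodies against each partner (one per run), and scanned fluorescence was regression-normalized. The binding z-scores are referenced to random human genomic background probes.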

Assay [2] deals with LXRa:RXRa (NR concentration 270 nM, RXRa partner concentration 90 nM). Put shortly:
as §1

Assay [3] concerns LXRa homodimer (NR concentration 270 nM). An outline of the steps: as §1
Assay [4] concerns LXRb:RXRa (NR concentration 270 nM, RXRa partner concentration 90 nM). An outline of the steps:
as §1

Assay [5] has as its system LXRb homodimer (NR concentration 270 nM). An outline of the steps: as §1
Assay [6] has as its system PPARa:RXRa (NR concentration 270 nM, RXRa partner concentration 90 nM). An outline of the steps:
as §1

Assay [7] concerns PPARg:RXRa (NR concentration 180 nM, RXRa partner concentration 90 nM). An outline of the steps: as §1
Assay [8] deals with PPARg:RXRa 270nM:90nM, anti-RXR (NR concentration 270 nM, RXRa partner concentration 90 nM). Put shortly: as §1
The subject of assay [9] is PPARg:RXRa 30nM:10nM, anti-RXR (NR concentration 30 nM, RXRa partner concentration 10 nM). An outline of the steps:
as §1

The test system of assay [10] is PPARg:RXRa 90nM:30nM, anti-RXR (NR concentration 90 nM, RXRa partner concentration 30 nM). An outline of the steps:
as §1

Assay [11] deals with PPARg:RXRa DBDmut IVT, anti-RXR (DBD mutation: RXRa K156A/R161A, NR concentration 270 nM, RXRa partner concentration 90 nM). Put shortly: as §1
Assay [12] concerns PPARg:RXRa IVT, anti-PPARg (NR concentration 270 nM, RXRa partner concentration 90 nM). Put shortly: as §1
The subject of assay [13] is PPARg DBDmut:RXRa IVT, anti-PPARg (DBD mutation: PPARg1 K132A/R137A, NR concentration 270 nM, RXRa partner concentration 90 nM). An outline of the steps: as §1
Assay [14] has as its system PPARg DBDmut IVT, anti-PPARg (DBD mutation: PPARg1 K132A/R137A, NR concentration 270 nM). An outline of the steps:
as §1

Assay [15] has as its system PPARg homodimer (NR concentration 180 nM). Put shortly:
as §1

Assay [16] concerns PXR:RXRa (NR concentration 270 nM, RXRa partner concentration 90 nM). Put shortly:
as §1

Assay [17] relates to PXR homodimer (NR concentration 270 nM). An outline of the steps: as §1
Assay [18] relates to RARa:RXR (NR concentration 270 nM, RXRa partner concentration 90 nM). An outline of the steps:
as §1

For assay [19], the system named is RARa homodimer (NR concentration 270 nM). An outline of the steps: as §1
Assay [20] deals with RARb:RXRa (NR concentration 270 nM, RXRa partner concentration 90 nM). Put shortly:
as §1

On to TCTGCTAGGTCAACGATGGTCAGCTAGTCTGCTA, for which the PBM binding z-score in [1] was 3.29; in assay [2], 2.53; in [3] it was -0.369; in assay [4], 1.39; in assay [5], -0.445; in [6], 3.44. The PBM binding z-score came out at 2.46 in assay [7]; 2.9 in [8]; 1.75 in assay [9]; 2.53 in assay [10]; 3.64 in [11]; 4.26 in assay [12]. In addition, the PBM binding z-score in [13] is -0.411; in [14] it was -0.961; in assay [15] it was 0.415; in [16], 1.42; in [17], -1.07; in assay [18], 2.26. Moreover, the PBM binding z-score in [19] was -1.08; in assay [20], 4.06.
Consider TAGCCTAGGTCAGGGGCCAGTATACCACGCGAAC, for which the PBM binding z-score in [1] is 1.76; in assay [2], 1.34; in assay [3], -0.415; in assay [4] it was 1.88; in assay [5] it was -0.376; in [6] it was 2.61. For the same sequence, the PBM binding z-score in [7] was determined as 2.83; in assay [8] it was 2.96; in [9], 0.91; in assay [10], 2.43; in assay [11], 0.374; in [12] it was 2.32. Moreover, the PBM binding z-score in assay [13] is 0.429; in [14], 0.131; in assay [15] it was 0.542; in [16], 0.506; in assay [17], -0.579; in assay [18], 1.42. For the same sequence, the PBM binding z-score in [19] is -0.0424; in assay [20], 3.22.
Consider AATCCAGGGTCATCGTAGGCCAGAGTACGCACAG, for which the PBM binding z-score is 7.58 in assay [1]; 6.18 in [2]; 1.65 in assay [3]; 4.8 in assay [4]; 0.807 in assay [5]; 5.75 in [6]. In addition, the PBM binding z-score in assay [7] amounted to 6.7; in [8], 6.07; in assay [9] it was 3.18; in assay [10] it was 4.59; in assay [11], 2.54; in assay [12], 4.33. Besides, the PBM binding z-score in [13] came out at 1.57; in assay [14], 0.689; in assay [15], 2.41; in assay [16], 5.14; in assay [17], 0.854; in assay [18], 5.49. Further, the figures for the PBM binding z-score in assay [19] and in assay [20] were 1.2 and 4.32, respectively.
For the sequence AGAGTGAGGTTAAGATCAGGGAAACAGAATACAT, the PBM binding z-score in [1] came out at 2.54; in assay [2], 2.17; in assay [3], 0.665; in assay [4], 2.44; in assay [5], 1.09; in assay [6], 3.15. Also, the PBM binding z-score stood at 1.43 in [7]; 2.13 in assay [8]; 0.952 in [9]; 1.36 in assay [10]; 0.514 in [11]; 1.39 in assay [12]. Besides, the PBM binding z-score came to 0.929 in assay [13]; 0.933 in assay [14]; 1.63 in [15]; 1.62 in assay [16]; 1.51 in assay [17]; 2.02 in assay [18]. The PBM binding z-score was determined as 1.55 in assay [19] and 2.38 in assay [20].
As to CCTAGTTGGTCAGGCGGTCACACACCGGATATGA, the PBM binding z-score was 0.554 in assay [1]; 0.309 in assay [2]; 0.525 in [3]; 0.155 in assay [4]; 0.122 in assay [5]; 0.32 in [6]. Also, the PBM binding z-score in assay [7] is 0.706; in assay [8], 0.973; in [9], -0.186; in [10] it was 0.129; in [11], 0.37; in [12] it was 0.945. Also, the PBM binding z-score in assay [13] is -0.344; in assay [14], -0.024; in assay [15] it was 0.926; in assay [16], 0.0317; in assay [17], 0.384; in assay [18], -0.0122. Also, the PBM binding z-score in assay [19] stood at 0.796; in [20], 1.75.
For TCCATTAGTTGATTAGGGCAACCGAAACAGCGGA, the PBM binding z-score in assay [1] stood at 0.464; in [2], 0.43; in assay [3] it was 0.384; in assay [4], 0.197; in assay [5], 0.366; in [6], 0.857. Moreover, the PBM binding z-score was 0.199 in assay [7]; 2.15 in [8]; 3.94 in [9]; 2.76 in [10]; 2.08 in [11]; 1.28 in assay [12]. Also, the PBM binding z-score in assay [13] turned out to be 0.323; in [14], 0.941; in assay [15], 0.749; in [16], 0.562; in assay [17], 0.0879; in assay [18], 0.689. Besides, the PBM binding z-score amounted to 0.398 in [19] and 1 in [20].
For AATACAGGGTCGTCGTAGGCCAGAGTACGCACAG, the PBM binding z-score in [1] was 2.12; in assay [2], 1.97; in [3] it was 0.0247; in [4] it was 1.42; in assay [5], 0.00201; in [6], 2.91. Moreover, the PBM binding z-score in [7] was 1.93; in assay [8], 1.36; in [9] it was 0.194; in assay [10], 0.808; in [11], -0.0628; in assay [12] it was 0.91. The PBM binding z-score in assay [13] was determined as 0.684; in assay [14], 0.302; in [15] it was 0.517; in assay [16], 1.7; in assay [17] it was 0.241; in [18], 2.19. Moreover, the PBM binding z-score in assay [19] is 0.296; in assay [20] it was 1.72.
